# Only some compounds are listed: those with a hit (about 12% of all), similar ones and a draw of the others.
# G9a inh – G9a (human) methyltransferase inhibition; Q96KQ7; G9a H3K9 monomethylation, AlphaScreen, 2 h; Potency, µM (titrated, usually from 102 µM), for inactives: top-dose activity, negative = inhibition, most hits filed as inhibitors; 8.8% of 350,000 active; AID 504332; note: % is set by controls: 0 for no effect and ±100 for the full control effect; nearly all actives have a fitted effect of over 75% in size
# Target sequence (Q96KQ7 913-1193 limits assumed): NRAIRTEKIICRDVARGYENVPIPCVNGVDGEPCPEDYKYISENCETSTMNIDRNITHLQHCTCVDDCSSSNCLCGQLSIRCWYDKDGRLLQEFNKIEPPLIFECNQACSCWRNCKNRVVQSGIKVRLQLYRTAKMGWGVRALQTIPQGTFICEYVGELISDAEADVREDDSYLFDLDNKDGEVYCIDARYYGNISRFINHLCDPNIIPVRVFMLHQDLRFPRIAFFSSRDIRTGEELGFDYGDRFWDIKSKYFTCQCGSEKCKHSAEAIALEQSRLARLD
#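 Step 1: enzyme (final 20 nM) with compound, 15 min RT. Step 2: substrate peptide 500 nM and SAM 20 uM, 2 h RT. Step 3: anti-H3K9me1 antibody and AlphaScreen beads, 10 min, then plate read.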
# JMJD2A Tudor inh – JMJD2A Tudor domain (human) inhibition; O75164; AlphaScreen JMJD2A-Tudor / H3K4me3 peptide binding; Potency, µM (titrated, usually from 114 µM), inactives show top-dose activity change, negative = inhibition, most hits filed as inhibitors; 4.4% of 390,000 active; AID 504339; note: % is set by controls: 0 for no effect and ±100 for the full control effect; nearly all actives have a fitted effect of over 50% in size
# PLK1 PBD block – PLK1 (human) polo-box domain binding inhibition | P53350 | Plk1 PBD binding of FITC phosphopeptide, fluorescence polarization | Potency, µM, for the others: max response, negative = inhibition, usual class: inhibitors | 2.8% of 360,000 active; note: series mostly up to about 57 µM; % is set by controls: 0 for no effect and ±100 for the full control effect; nearly all actives have a fitted effect of over 65% in size
# Sfp inh – Sfp phosphopantetheinyl transferase inhibition; Q9F4F7; Biochemical Sfp PPTase activity, qHTS; Potency, µM, for inactives: largest response in the series, negative = inhibition, usual class: inhibitors; 3.5% of 310,000 active; AID 1490;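 note: the enzyme is Sfp with the accession as filed and its product quenches rhodamine fluorescence; 0% = enzyme reaction without inhibitor and -100% = no enzyme wells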
#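 Fluorescence-quenching assay: 15 nM Sfp-PPTase preincubated 15 min at room temperature with compound, then 5 uM rhodamine-CoA and 12.5 uM BHQ-2-labelled YbbR peptide added. Fluorescence (ex 525/em 598 nm) read at start and after 30 min; difference gives rate.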
# HP1b chromo inh – blocks HP1-beta chromodomain binding to methylated histone tails | Potency, µM (highest dose often 114 µM), for inactives: at the top dose activity change, negative = inhibition, usual class: inhibitors | 0.56% of 390,000 active | P83916 | AlphaScreen HP1-beta / biotin-H3K9me3 peptide binding; note: nearly all actives have a fitted effect of over 70% in size
# Target sequence (P83916 whole entry, looked up): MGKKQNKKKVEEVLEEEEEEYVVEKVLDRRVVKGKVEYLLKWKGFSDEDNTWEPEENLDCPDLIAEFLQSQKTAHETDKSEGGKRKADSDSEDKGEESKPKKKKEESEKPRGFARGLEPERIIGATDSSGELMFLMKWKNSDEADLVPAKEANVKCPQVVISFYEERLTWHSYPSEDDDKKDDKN
#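 HP1-beta protein (50 nM final) preincubated 30 min at room temperature with biotinylated H3(1-18)K9me3 peptide (50 nM) in PBS pH 7.4, 0.01% Tween-20, then compound added for 30 min. AlphaScreen streptavidin donor/nickel chelate acceptor beads (10 ug/mL final), 30 min dark, luminescence read.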
# BAZ2B inh – blocks human BAZ2B. 4.4% of 360,000 active. Q9UIF8. AlphaScreen BAZ2B-H3K14Ac peptide displacement. Potency, µM (highest dose often 114 µM), inactives show at the highest dose activity change, negative = inhibition, usual class: inhibitors; note: % is set by controls: 0 for no effect and ±100 for the full control effect; nearly all actives have a fitted effect of over 60% in size
#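 In this displacement format the biotinylated H3(5-23) peptide acetylated at Lys14 serves as ligand at 50 nM, with BAZ2B at 50 nM in PBS pH 7.4 containing 0.01% Tween-20. Donor and acceptor beads are 10 ug/mL final.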
# An asterisk follows results filed as active; ? = inconclusive; / = no result given; ! = a repeat was not active; [ ] = another dose, or the depositor's remark. Calls come from the whole dose curve; as a rule, active = well fitted curve in the direction sought with a large enough effect; inconclusive = small, poorly fitted or top-dose-only effect, or another doubt; inactive = no such curve, though single readings can be large; an effect the other way counts as inactive or inconclusive. Potency is the fitted concentration of half-maximal effect.
SMILES,G9a inh,JMJD2A Tudor inh,PLK1 PBD block,Sfp inh,HP1b chromo inh,BAZ2B inh
C=CC(C1=CC(=O)C(OC)=CC1=O)c1ccc(O)cc1 (stereo unspecified),?,/,/,-75%,/,/
O=[N+]([O-])c1cc(/C=N/n2cnnc2)ccc1N1CCCC1,-13%[59 µM],-24%,-15%,-3%,49%,-38%
CN(C)c1ccc(NC(=O)CN2C(=O)c3ccccc3Sc3ccc(C(=O)N4CCCC4)cc32)cc1,4.5µM*,?,/,/,-16%,?
CCCOc1ccc(OC(=O)c2c(-c3ccccc3Cl)noc2C)cc1,57%[59 µM],64%,/,/,78%,43%
N=C1CCCN1c1ccccc1O,/,-10%[11.4 µM],1%,13%,64%,0%
CCOc1ccc(C2C(C#N)=C(N)SC(N)=C2C#N)c(OCC)c1,14µM*,?,-19%,16µM*,-21%,-38%
O=Cc1ccc(N2Cc3ccccc3C2)cc1,/,-13%,-14%,5%,29%,-5%
Cc1onc(-c2ccc(Cl)cc2Cl)c1-c1csc(N/N=C/c2ccccc2Cl)n1,-32%,-32%,-7%,16%,25%,-18%
C[C@@H]1CCN=C(N)S1,/,/,/,-31%,/,/
Cc1nn(CCc2nc(-c3ccco3)cs2)c2[nH]c(=O)cc(C(F)(F)F)c12,?,79µM*,11µM*,?,?,?
CCCCN1C(=O)c2[nH]nc(-c3ccccc3O)c2C1c1ccc(OCc2ccccc2)cc1 (stereo unspecified),-33%[59 µM],?,/,/,17%,?
CCN(c1ccccc1)S(=O)(=O)c1ccc(C(=O)Nc2nnc(COC)o2)cc1,5%,56µM*,-4%,13%,44%,56µM*
Cc1ccc(NC(=O)CNS(=O)(=O)c2cccs2)cc1F,79µM*,-10%,3%,9%,24%,-36%
CC1(CCc2ccc3c(c2)OCO3)NCCc2c1[nH]c1ccccc21 (stereo unspecified),50µM*,?,-8%,2%,14%,-38%
CCOC(=O)C1CCCN(C(=O)CSCc2ccccc2)C1 (stereo unspecified),4%[12.7 µM],7%,-22%,4%,28%,-1%
Clc1ccc(-c2nc3ccncc3[nH]2)cc1,?,-9%,8.4µM*,?,5%,-6%
N#Cc1c(C(F)(F)F)cc(-c2cccs2)nc1SCc1ccc(Cl)nc1,9%[0.0925 µM],4%,-20%,22µM*,34%,3%
O=C(c1cnccn1)N1CCC[C@@]2(CCN(Cc3ccccc3)C2)C1,-1%[12.7 µM],/,/,17%,/,/
Cc1ccc(N=C2c3ccccc3C(=O)C2[N+](=O)[O-])cc1C (stereo unspecified),40µM*,-27%,-10%,5%,17%,-27%
Cc1sc2ncn(CC(=O)N3CCC(C(N)=O)CC3)c(=O)c2c1S(=O)(=O)N1CC(C)CC(C)C1 (stereo unspecified),-1%,100µM*,-5%,14%,-95%,3%
O=C(CSc1ncnc2scc(-c3ccccc3)c12)N1CCN(c2ccccc2F)CC1,22%[59 µM],-21%,-6%,-7%,18%,4%
CNC[C@@H]1OCc2cnnn2CCCC(=O)N([C@H](C)CO)C[C@H]1C,/,/,-1%,/,/,/
COc1ccc2c(C)c(CCC(=O)NCCc3ccc(Cl)cc3)c(=O)oc2c1,0%[59 µM],-17%,/,/,22%,-5%
O=C(c1cccs1)N1CCN(C/C=C/c2ccccc2)CC1,-2%[2.33 µM],-8%,2%,1%,22%,-1%
c1ccc(-c2csc(NC3CCCCC3)n2)cc1,50µM*,-23%,-16%,-8%,-12%,-30%
SMILES,G9a inh,JMJD2A Tudor inh,PLK1 PBD block,Sfp inh,HP1b chromo inh,BAZ2B inh
CC1=NNC(=O)/C1=C\c1cn(-c2ccccc2)nc1-c1cccs1,10µM*,?,2.7µM*,32µM*,-13%,?
NS(=O)(=O)c1ccc(N=Nc2ccc(O)c3ncccc23)cc1,50µM*,20µM*,-6%,-21%,?,3.5µM*
COc1cc2ncnc(Nc3cccc(Cl)c3)c2cc1OC,-12%[59 µM],/,/,56µM*!,/,-17%
O=C1Oc2ccccc2C(=O)C1C(CC(O)c1ccc(-c2ccc(Br)cc2)cc1)c1ccccc1 (stereo unspecified),?,/,/,18%,/,/
COc1cccc(/C=N/Nc2snc(SC)c2C#N)c1O,50µM*,-35%[57.1 µM],-29%,7%,11%,-36%
CCOCCCn1c(-c2ccc(Cl)cc2)n[nH]c1=S,1.8µM*,4µM*,-6%,6%,-21%,-6%
CC(Oc1ncnc2ccccc12)C(=O)Nc1cccc(S(=O)(=O)N2CCOCC2)c1 (stereo unspecified),?,2%,-7%,-10%,30%,-1%
Cn1c2ccccc2c2cnn(CC(=O)Nc3ccccc3C(F)(F)F)c(=O)c21,-2%[59 µM],-8%,/,/,30%,-2%
Cc1nc2c(C(=O)NCc3ccccc3Cl)c[nH]n2c(=O)c1Cl,16µM*,-14%,30µM*,-8%,22%,5%
COc1cc2c(cc1CN1CCN(C(=O)c3cc(OC)c(OC)c(OC)c3)CC1)OCO2,11µM*,25µM*,-1%,-14%,-38%,56µM*
COC(=O)c1[nH]c(C)c(/C(O)=C2\C(=O)C(=O)N(CCN3CCOCC3)C2c2cccs2)c1C (stereo unspecified),45µM*,-25%,0%,-1%,12%,-5%
C/C(=N\Nc1nncc2ccccc12)c1ccc(O)cc1,?,?,-9%,5%,-4%,?
CN(C)c1ccc(N2C(=O)CC(Sc3ccccc3C(=O)O)C2=O)cc1 (stereo unspecified),1.4µM*,?,-15%,45µM*,25%,?
C=CCNCCOc1ccc(C)cc1[N+](=O)[O-],/,50µM*,-8%,-12%,?,40µM*
CCOC(=O)c1[nH]c(C)c(/C(O)=C2\C(=O)C(=O)N(CCCN3CCOCC3)C2c2cccs2)c1C (stereo unspecified),/,-17%,-8%,-18%,28%,-15%
Cc1cc2c(NC(=O)Nc3ccccc3)cccc2nn1,?,-2%,5%,45µM*,27%,8%
Cc1c2ccncc2cc2c1[nH]c1ccccc12,/,12%,1%,/,42%[57 µM],/
O=C1NC2(CCCCCC2)C(=O)N1Cc1ccccc1Br,-2%,-6%,-3%,-14%,22%,-9%
CCOC(=O)CCc1cc(F)c(S(=O)(=O)N2CCN(S(=O)(=O)c3ccc4c(c3)OCCO4)CC2)cc1F,/,-15%,/,/,/,/
CC(C)n1cc(/C=C2/NC(=O)N(c3cccc(Cl)c3)C2=O)c2ccccc21,9%[59 µM],-7%,-5%,4%,33%,9%

# Bioassay records as filed in PubChem.
